Among all 1,000 compounds or so, about 700 (70%) were called active. So high a share suggests a set chosen from earlier hits. These entries were drawn from the full list. Unmarked numbers belong to inactive results. Rule as the data show it: active = inhibition above about 50%; inactive = the rest.

The nature of this test: CASP1-PYCARD signaling inhibition in yeast, confirmatory test, counterassay for NLRP3 inhibitor program, one-dose (AID 488784). The note with it: yeast expressing Caspase-1-ASC, luminescence counter screen; at 10 µM; hits give high values.
With `O=C1/C(=C\c2ccc3c(c2)OCO3)N2CCC1CC2`, the inhibition was 60.4% (active). In the case of `Cc1cc2ccccn2c1C(C[N+](=O)[O-])c1c(F)cccc1Cl` (centres undefined) it was 12.2%. For the compound `CCCCCCCCCCCCn1ccc(=N)cc1`, the inhibition is 59% (active). In the case of `Cc1ccc(-c2nc3ccccc3c(=O)n2-c2ccc(Br)cn2)cc1` it was 44%.

Values taken from PubChem BioAssay AID488784 (Sanford-Burnham Center for Chemical Genomics, 2010).
